Out of some 52,000 compounds screened, about 4,300 (8.3%) were called active. Rule as the data show it: active = survival mostly below about 52% (no sharp cut-off); inactive = mostly above about 56%. The entries come from a sample that favours actives as a whole.
What follows are compounds tested on DeltatarO mutant (assay: growth inhibition of S. aureus wild type versus tarO mutant, primary screen, teichoic acid synthesis inhibitors, RN4220, OD600 (AID 463173)). Settings: OD600, 18 h, active compounds read low, screened at 18.75 µg/mL (by protocol).
With `COc1ccc(-c2noc(-c3ccc(N4CCN(c5ccc(OC)cc5)CC4)c([N+](=O)[O-])c3)n2)cc1` the survival was 47% (inactive).
In the case of `O=C(CSc1c2c(nc3cc(Cl)ccc13)CCCC2)NCc1ccccc1Cl`, the survival is reported as 75% (inactive).
With `CCCCc1ccc(NC(=O)CSc2nc3ccccc3nc2N2CCOCC2)cc1` the survival was 30% (active).
With `Cc1cccc(N(C(=O)c2csnn2)C(C(=O)NC2CCCCC2)c2ccco2)c1` (stereo unspecified) the survival was 87% (inactive).
In the case of `Cc1cc(C)cc(Oc2c(C(F)(F)F)oc3cc(OCC(=O)NC4CCCCC4)ccc3c2=O)c1`, the survival is reported as 110% (inactive).
With `COc1ccccc1CCNC(=O)c1cccn1-c1nnc(N2CCCC2)s1` the survival was 93% (inactive).
For `CCOC(=O)N1CCc2c(sc3c2c(=O)n(Cc2ccccc2)c(=O)n3Cc2cccc(C)c2)C1`, the survival was 83% (inactive).
In the case of `COc1ccc2c(c1)Cc1sc(NC(=O)c3cccc(C)c3)nc1-2`, the survival is reported as 18% (active).
For `O=C(CSc1nnc(-c2ccccc2)o1)c1cccc([N+](=O)[O-])c1`, the survival was 135% (inactive).
In the case of `COc1ccc(-c2nc3n(c2NC(C)(C)C)CCN(C(=O)Cc2ccccc2F)C3)cc1`, the survival is reported as 88% (inactive).
`CCOC(=O)c1ccc(N2C(=O)c3[nH]nc(-c4ccc(OC)cc4)c3C2c2cccc(O)c2)cc1` (stereo unspecified) was tested, and the survival was 57% (inactive).
`CCOc1ccc(C2Nc3ccccc3-c3nnc(SCc4ccccc4)nc3O2)cc1OC` (stereo unspecified) was tested, and the survival was 50% (inactive).
In the case of `CC1CN(C(=O)N2CCC(C(=O)NC3CCCCCC3)CC2)c2cc(Cl)ccc2O1` (stereo unspecified), the survival is reported as 61% (inactive).
With `Cc1cc(N2CCN(C)CC2)nc2ccc(NC(=O)Nc3ccc(Cl)cc3)cc12` the survival was 72% (inactive).
With `COc1ccc(C(CN)c2c[nH]c3ccccc23)cc1` (stereo unspecified) the survival was 107% (inactive).
In the case of `O=c1[nH]c(SCc2ccc(F)cc2)nc2c1CCCC2`, the survival is reported as 63% (active).
In the case of `COc1cc2nc(NCCc3cccc(C)c3)n3nc(-c4ccccc4)nc3c2cc1OC`, the survival is reported as 59% (inactive).
With `CCOC(=O)c1c(-c2ccccc2)oc2ccc(N(C(C)=O)S(=O)(=O)c3cc(C)ccc3C)cc12` the survival was 54% (inactive).
For `COc1cccc(CNC(=O)CSC2=Nc3ccccc3N=C(c3ccc(F)cc3)C2)c1`, the survival was 117% (inactive).
For `Fc1ccc(Nc2c(-c3c[nH]c4ccccc34)nc3ccccn23)cc1`, the survival was 70% (inactive).
With `CC(=O)c1cccc(NC(=O)c2cc3sc(Cl)cc3n2C)c1` the survival was 122% (inactive).
For `COc1ccc(-n2c(SCc3ccccc3F)nc3c([nH]c4ccccc43)c2=O)cc1OC`, the survival was 68% (inactive).
In the case of `O=c1[nH]c2ccc(S(=O)(=O)NC3CCCCC3)cc2[nH]1`, the survival is reported as 62% (active).
For `CCCC(=O)Nc1cccc(-c2nc3cc(C)c(C)cc3o2)c1C`, the survival was 57% (inactive).
For `COc1cc(OC)cc(C(=O)Nc2ccc(-c3nc4cc(C(C)C)ccc4o3)cc2)c1`, the survival was 45% (active).
For `O=C(NCCCN1CCN(c2ccc(F)cc2)CC1)c1cc2c(s1)-c1ccccc1OC2`, the survival was 55% (active).
In the case of `COc1ccc(CNC(=O)C2CCN(S(=O)(=O)c3ccc(F)cc3)CC2)cc1`, the survival is reported as 71% (inactive).
For `Cc1cc(N)c(O)cc1C`, the survival was 61% (inactive).
With `CCS(=O)(=O)Nc1ccc(-c2cn3ccsc3n2)cc1` the survival was 17% (active).
For `CCOc1ccccc1CC1C(=O)Nc2ccc(Br)cc21` (stereo unspecified), the survival was 59% (inactive).
For `Cc1ccc(CSc2ncc(Cl)c(C(=O)Oc3ccc(F)cc3)n2)cc1`, the survival was 77% (inactive).
In the case of `N#CC1=C(N)C(C#N)(C#N)C(c2ccccc2)C2CCCC=C12` (stereo unspecified), the survival is reported as 97% (inactive).
`CCOC(=O)c1c(C)n(-c2ccccc2)c2ccc(OC(=O)c3ccccc3Cl)cc12` was tested, and the survival was 54% (inactive).
For `CC(C)CN(CC(C)C)c1nc(-c2ccc(Cl)cc2)nc2ccccc12`, the survival was -1% (active).
For `Cc1ccc(Cl)cc1N1CCN(C(=O)Cn2cnc3onc(-c4ccc(F)cc4)c3c2=O)CC1`, the survival was 75% (inactive).
For `CN(C)S(=O)(=O)c1ccc(C(=O)Nc2c(C(=O)Nc3ccc(F)cc3)oc3ccccc23)cc1`, the survival was 73% (inactive).
`CC(=O)c1cc2c(cc1N/C(=N/S(=O)(=O)c1ccc(C)cc1)c1ccccc1)OCO2` was tested, and the survival was 74% (inactive).
With `COc1ccc(CCNc2oc(COc3cccc(C)c3)nc2C#N)cc1OC` the survival was 95% (inactive).
For `Cc1cc(C)cc(NC(=O)N2CCC(NC(=O)C3CCCCC3)CC2)c1`, the survival was 92% (inactive).
`Cn1cc(CN(C(=O)Nc2ccccc2)C2CCCCC2)c2ccccc21` was tested, and the survival was -14% (active).
In the case of `COC(=O)c1cc2oc(C)cc2n1Cc1ccc(Br)cc1F`, the survival is reported as 75% (inactive).
In the case of `CCOc1ccc(CCNC(=O)c2ccc(CS(=O)Cc3cccc(Cl)c3)o2)cc1` (stereo unspecified), the survival is reported as 50% (inactive).
For `Cc1cc(C)cc(-n2nnc(-c3nsc(NC(=O)c4ccccc4Cl)n3)c2C)c1`, the survival was 64% (inactive).
`COc1ccc(-c2cc(C(=O)O)n(Cc3ccccc3)n2)cc1` was tested, and the survival was 76% (inactive).
With `CCCSc1ncc(Cl)c(C(=O)Nc2c(C(=O)c3ccc(C)cc3)oc3ccccc23)n1` the survival was 56% (inactive).
With `CCn1c(=O)c2cc(C(=O)NCCc3cccc(C)c3)sc2c2ccccc21` the survival was 70% (inactive).
For `CC1CCN(S(=O)(=O)c2ccc3c(c2)CCN3)CC1`, the survival was 102% (inactive).
In the case of `O=C(NCc1cccc(Cl)c1)C1CCCN(c2ncnc3onc(-c4ccc(F)cc4)c23)C1` (stereo unspecified), the survival is reported as 90% (inactive).
For `Cc1ccc(NC(=O)C(CC(C)C)N2Cc3ccccc3C2=O)cc1F` (stereo unspecified), the survival was -5% (active).
With `Cn1c(=O)c2cc(C(=O)NCCCN3CCN(c4cccc(Cl)c4)CC3)sc2c2ccccc21` the survival was 48% (inactive).
With `CCCS(=O)(=O)N1CC(=O)N(c2ccccc2C)C(C)(C(=O)NC2CCCCC2)C1` (stereo unspecified) the survival was 75% (inactive).
`CCc1ccc(NC(=O)Cn2c(=O)c(-c3ccccc3NC(C)=O)nc3ccccc32)cc1` was tested, and the survival was 44% (active).
`CCOC(=O)c1ccc(NC(=O)c2cc(=O)c3cc(CC)ccc3o2)cc1` was tested, and the survival was 62% (inactive).
With `Cc1nc2nc(SCC(=O)NCCc3ccc(Cl)cc3)nn2c(C)c1Cc1c(F)cccc1Cl` the survival was 0% (active).
`Cc1cccc(CNC(=O)CCn2ccc3cc(S(=O)(=O)N4CCCC4)ccc32)c1` was tested, and the survival was 87% (inactive).
For `COc1ccc(OCC(=O)Nc2ccc3oc(-c4ccncc4)nc3c2)cc1`, the survival was 87% (inactive).
With `COc1ccccc1C(=O)Nc1nc(-c2ccc(Br)cc2)ns1` the survival was 86% (inactive).
For `Cc1cc(C)cc(N2CCn3c2nc2c3c(=O)n(CCc3ccccc3)c(=O)n2C)c1`, the survival was 89% (inactive).
For `CCCCOC(=O)c1ccc(NC(=O)Cc2coc3ccc(C(C)C)cc23)cc1`, the survival was 69% (inactive).
With `COc1cccc(N2C(=O)N(CC(=O)NCc3cccc(OC)c3OC)c3ccccc3S2(=O)=O)c1` the survival was 95% (inactive).
With `COc1ccc(-c2[nH]c(-c3ccccc3)nc2SCC(=O)NC2CCCC2)cc1` the survival was 67% (inactive).
For `COc1ccc2c(c1)-c1nc(NC(=O)c3cccc(Br)c3)sc1CC2`, the survival was 51% (inactive).
In the case of `CCOC(=O)c1ccc(NC(=O)c2c(NC(C)=O)sc3c2CCC(C)C3)cc1` (stereo unspecified), the survival is reported as 47% (inactive).
`CN(C(=O)c1cc2c(Cl)nc3ccccc3c2s1)c1cccc(C(F)(F)F)c1` was tested, and the survival was 72% (inactive).
With `COc1ccc(CCNC(=O)c2cccc(Nc3nc4ccccc4nc3-n3nc(C)cc3C)c2)cc1OC` the survival was 91% (inactive).
In the case of `COc1ccc(Cn2c(CO)cnc2SCc2ccc(F)cc2)cc1`, the survival is reported as 17% (active).
For `O=C(NCCc1ccc(Cl)cc1)c1ccc(Cn2c(=O)c3cccn3c3cccnc32)cc1`, the survival was 43% (active).
`Cc1ccc2nc(-c3cc(NC(=O)/C=C/c4ccccc4)ccc3Cl)oc2c1` was tested, and the survival was 68% (inactive).
With `CC(C)CCOc1ccc(C2N=C(N)Nc3nc4ccccc4n32)cc1` (stereo unspecified) the survival was -3% (active).
For `COC(=O)c1c(C)sc(-c2c(-c3ccc(F)cc3)[nH]c3[nH]c(=O)[nH]c(=O)c23)c1O`, the survival was 116% (inactive).
For `CCN(CC)CCCNC(=O)CN1C(=O)COc2ccc(S(=O)(=O)N3CCC(C)CC3)cc21`, the survival was 101% (inactive).

— PubChem BioAssay AID463173 (ICCB-Longwood Screening Facility, Harvard Medical School, 2010)
